Hit rate of the full screen: of about 200,000 compounds, about 18,000 (9%) were called active. Rule as the data show it: active = inhibition above about 50%; inactive = the rest. Only a selection was taken, and actives are over-represented in it overall.
Assay: Leishmania major promastigote growth inhibition, primary screen (AID 1063);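 also: promastigotes grown with compound for 44 hours at 28 °C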
Conditions: Leishmania major promastigotes, resazurin fluorescence viability; at 10 µM; active compounds read high
For CCn1cc(C(=O)NCCCN2CCCCCC2)c(=O)c2cc(S(=O)(=O)N3CCc4ccccc4C3)ccc21, the inhibition was 89.7% (active). For Cc1ccccc1OCC(=O)Nc1ccc(N2CCN(C(=O)C(C)C)CC2)c(Cl)c1, the inhibition was 40.7% (inactive). With O=C(N/N=C/C=C/c1ccco1)c1cccs1 the inhibition was -2.33% (inactive). With O=C1/C(=C\c2ccsc2)NC(=S)N1c1ccccc1 the inhibition was -4.28% (inactive). With Cc1[nH]c2ccccc2c1SCC(=O)Nc1nccs1 the inhibition was 2.27% (inactive). In the case of COc1ccc(C(=O)CSc2nnc(-c3ccco3)o2)cc1, the inhibition was -1.52% (inactive). For OCCC#Cc1ccc(CN2CCN(Cc3ccsc3)C(CCO)C2)cc1 (stereo not given), the inhibition was -0.59% (inactive). For CCOc1ccccc1-n1c(SCC(=O)NCc2ccco2)nnc1-c1ccncc1, the inhibition was 67.1% (active). In the case of Cc1cc(C)c2nc(-c3cccnc3)cc(C(=O)Nc3ccc(S(=O)(=O)Nc4onc(C)c4C)cc3)c2c1, the inhibition was -3.47% (inactive). For Cc1ccc(S(=O)(=O)N2CCC(N3CCCCCC3)CC2)cc1, the inhibition was 95.3% (active). For COc1ccc(NC(=O)COc2ccc(C(=O)OCC(=O)N(C)C3CCS(=O)(=O)C3)cc2OC)cc1 (stereo not given), the inhibition was 2.14% (inactive). For Cc1ccccc1C(=O)OC1OC(=O)C(Cl)=C1Nc1ccccc1 (stereo not given), the inhibition was 2.63% (inactive). With Cn1c(CCC(=O)Nc2ccccc2F)nnc1SCC(=O)Nc1ccccc1Cl the inhibition was 2.13% (inactive). For Cc1nn(C)c(C)c1Sc1ccccc1N, the inhibition was -5.83% (inactive). With Brc1ccc2nc(N3CCCC3)sc2c1 the inhibition was 17% (inactive). For Cc1cc(C(=O)Cn2cnc3cc([N+](=O)[O-])ccc3c2=O)c(C)n1CC1CCCO1 (stereo not given), the inhibition was -3.96% (inactive). In the case of Cc1c(C(=O)Nc2ccccc2)sc2nc3n(c(=O)c12)CCCCC3, the inhibition was 61.8% (active). For O=C(CSc1ccc([N+](=O)[O-])cn1)Nc1ccc(N2CCOCC2)cc1, the inhibition was -2.33% (inactive). In the case of N#CC1=C(N)Oc2[nH]c(=S)[nH]c(=O)c2C12C(=O)Nc1ccccc12 (stereo not given), the inhibition was -9.87% (inactive). For COC(C(=O)Nc1ccc(C(C)=O)cc1)c1ccccc1 (stereo not given), the inhibition was -5.21% (inactive). For Cn1c(C(=O)NCCCN2CCN(c3cccc(Cl)c3)CC2)cc2c(=O)n(C)c3ccccc3c21, the inhibition was 62.5% (active). With CC1CCCCN1S(=O)(=O)c1ccc(C(=O)Nc2nnc(-c3cccs3)o2)cc1 (stereo not given) the inhibition was 99.6% (active). With CCc1ccc2c(c1)C1(NN=C(c3ccccc3)S1)C(=O)N2 (stereo not given) the inhibition was 99.1% (active). With COc1cc(/C=C2/C(=O)ON=C2C)ccc1OCc1ccccc1F the inhibition was 33.4% (inactive). For COc1ccc(O)c(C=Nc2cc(C)on2)c1, the inhibition was -9.53% (inactive). With Cc1nn(CC(=O)Nc2ccc(C#N)cc2)c(C)c1[N+](=O)[O-] the inhibition was -6.73% (inactive). For CCOC(=O)c1cnc(-n2nc(C)cc2C)nc1-n1nc(C)cc1C, the inhibition was 33% (inactive). For O=c1[nH]n2c(-c3ccccc3)nc(O)c2c2ccccc12, the inhibition was -6.91% (inactive). For COc1ccc(C(CC(=O)O)NC(=O)Cc2ccccc2)cc1 (stereo not given), the inhibition was -6.94% (inactive). For CCOC(=O)CN1CCC(c2ccccc2)CC1, the inhibition was -3.4% (inactive). For CNC(=O)NC(=O)C(OC(=O)c1cccc(S(=O)(=O)N2CCCCC2)c1)c1ccccc1 (stereo not given), the inhibition was 63.2% (active). With N#C/C(C(=O)N1CCOCC1)=C1/SC(Cc2ccc(F)cc2)C(=O)N1c1ccccc1 (stereo not given) the inhibition was -0.55% (inactive). With CCCCC(NC(=O)c1cccc(Br)c1)C(=O)O (stereo not given) the inhibition was 21.1% (inactive). In the case of NC(N)=N/N=C/c1ccc(Cl)c([N+](=O)[O-])c1, the inhibition was 100% (active). In the case of COc1cccc2c(=O)n(CC(=O)N3CCCCCC3)ccc12, the inhibition was -6.35% (inactive). With Fc1ccc2nc(Nc3nc4c(s3)CCCC4)sc2c1 the inhibition was 77.9% (active). In the case of COc1ccc(OCC(=O)Nc2cc(C)c(Cl)cc2OC)c([N+](=O)[O-])c1, the inhibition was 0.64% (inactive). For COc1ccc(C2(CNC(=O)Cc3ccc(OC)c(OC)c3)CCCC2)cc1, the inhibition was 0.15% (inactive). In the case of NS(=O)(=O)c1ccc(NC(=O)/C=C/c2ccccc2Cl)cc1, the inhibition was 0.13% (inactive). With CCNC(=S)Nc1cccc(Cl)c1C the inhibition was -6.44% (inactive). With COc1ccccc1N1CCN(C(=O)c2cc(-c3ccc(Br)cc3)on2)CC1 the inhibition was -7.17% (inactive). With CCOC(=O)C1=C(c2ccc(OC)cc2)C(=O)c2ccccc2C1=O the inhibition was 101% (active). For COc1cc2c(C(=O)N3CCN(C)CC3)c(CSc3ccccc3)n(C)c2cc1Br, the inhibition was 50.6% (active). In the case of CCOC(=O)C1=C(C)N=c2s/c(=C\C(=O)OC)c(=O)n2C1c1ccc(OC)cc1 (stereo not given), the inhibition was 18.8% (inactive). With COc1ccc(OC)c(NC(=O)CSc2nc3cccnc3n2C)c1 the inhibition was -3.05% (inactive). In the case of CN1CC(c2ccccc2)C2(COc3ccccc3C2=O)C12C(=O)Nc1ccccc12 (stereo not given), the inhibition was 62.6% (active). For CCN1CCN(CCCCOc2ccccc2F)CC1, the inhibition was 47.3% (inactive). With CCN(CC)N=Nc1cccc(NC(C)=O)c1 the inhibition was -3.03% (inactive). With CC(CNC(=O)c1ccc(N)cc1)NC(=O)c1ccc(N)cc1 (stereo not given) the inhibition was -1.57% (inactive). With O=[N+]([O-])c1ccc2oc(-c3cccc(O)c3)nc2c1 the inhibition was -1.6% (inactive). With CN(/C(=N/S(=O)(=O)c1cccs1)c1ccccc1)c1ccc(O)cc1 the inhibition was 7.12% (inactive). For CC(=O)N1CCN(c2cccc(C)c2C)CC1, the inhibition was -2.3% (inactive). In the case of O=C(Nc1cccc(-c2nc3ncccc3o2)c1)c1ccco1, the inhibition was 100% (active). In the case of COc1cccc(CNC(=O)Cc2csc(Nc3nc(=S)[nH]c4ccccc34)n2)c1, the inhibition was 2.33% (inactive). In the case of Cc1ccc(OCCCC(=O)NC(C)c2ccccc2)c(C)c1 (stereo not given), the inhibition was 11.7% (inactive). For CCOC(=O)C1=C(CNC2CCCCC2)NC(=O)NC1c1cc(C)ccc1C (stereo not given), the inhibition was 47.4% (inactive). With CC(=O)NC1(c2ccc(F)cc2)CCN(C(=O)c2c(F)cccc2F)CC1 the inhibition was -1.81% (inactive). With COc1cccc(NC(=S)NCc2ccccn2)c1 the inhibition was -4.83% (inactive). With Cc1nn(C)c(Oc2ccccc2)c1CCNS(=O)(=O)c1ccc(F)cc1 the inhibition was 97.5% (active). With COc1ccc(-c2nn(-c3ccccc3)cc2CN2CCCO2)c(F)c1 the inhibition was 13% (inactive). In the case of O=C(Nc1cccc(C(F)(F)F)c1)c1cnccn1, the inhibition was 7.19% (inactive). For COC(=O)C1CCN(C(=O)c2cc(=O)[nH]c3ccccc23)CC1, the inhibition was -2.57% (inactive). In the case of CCN(c1ccccc1)S(=O)(=O)c1ccc2[nH]c(=O)[nH]c2c1, the inhibition was -5.33% (inactive). With Cc1ccc(F)cc1NC(=O)Cc1nn(C)c(=O)c2ccccc12 the inhibition was -5.08% (inactive). With COC(=O)c1nc(NC(=O)c2ccc(C(C)(C)C)cc2)n[nH]1 the inhibition was -4.46% (inactive). In the case of CC(C)(C)C1CCC(C(=O)Nc2cccnc2)CC1 (stereo not given), the inhibition was -5.65% (inactive). For CCOC(=O)c1ccc(NNC(C)=O)c([N+](=O)[O-])c1, the inhibition was -5.16% (inactive). In the case of O=C(NC1CCN(Cc2ccccc2)CC1)c1cc(Br)c(Br)[nH]1, the inhibition was 60.3% (active). In the case of CCC1CCCCN1C(=O)CSc1nc(C)cc(C)n1 (stereo not given), the inhibition was 11.3% (inactive). For COc1ccc(NC(=O)CN(C)S(=O)(=O)c2ccccc2)cc1OC, the inhibition was -1.12% (inactive). With COc1cccc(NC(=O)CN(C)CC(=O)Nc2ccc3c(c2)CCC3)c1 the inhibition was 2.96% (inactive). For C=CCN(CC=C)S(=O)(=O)c1ccc(C(=O)Nc2nc3c(s2)CCc2ccccc2-3)cc1, the inhibition was 25.3% (inactive). With O=c1c2sccc2nc(SCc2cc(=O)n3ccccc3n2)n1-c1ccc(Br)cc1 the inhibition was 12.1% (inactive). With CN1/C(=C\C(=O)c2cccnc2Cl)C(C)(C)c2ccccc21 the inhibition was 55.5% (active). With O=C(Nc1cccc2ncccc12)C(Cl)(Cl)Cl the inhibition was -0.02% (inactive). For CC1Cc2ccccc2N1S(=O)(=O)c1c(N)n(C)c(=O)n(C)c1=O (stereo not given), the inhibition was 99.8% (active). In the case of CCOC(=O)C1(CCOc2ccccc2)CCN(C(=O)c2cncs2)CC1, the inhibition was 6.07% (inactive). For CCN(CC(=O)NC1CCS(=O)(=O)C1)S(=O)(=O)c1ccccc1 (stereo not given), the inhibition was 47.9% (inactive). For CC(/C=N/NC(=O)c1ccncc1)=C\c1ccco1, the inhibition was -2.49% (inactive). With CC(=O)NCCn1c(SCC(=O)Nc2ccc(C)cc2)nc2ccccc2c1=O the inhibition was 0.63% (inactive). In the case of CCCCCCCCC(=O)NCCOc1ccccc1, the inhibition was -9.39% (inactive). In the case of O=[N+]([O-])c1cc(S(=O)(=O)CCCN2CCOCC2)ccc1F, the inhibition was 1.38% (inactive). With CC(CC(=O)O)CC(=O)NNC(=O)c1cccc(Br)c1 (stereo not given) the inhibition was -4.63% (inactive). For CCC(C)NC(=O)c1ccc(N2CCC3(CC2)OCCO3)c([N+](=O)[O-])c1 (stereo not given), the inhibition was -0.6% (inactive). In the case of CC(=O)NCC(=O)N1CCCC(C(=O)c2ccc3c4c(cccc24)CC3)C1 (stereo not given), the inhibition was 1.15% (inactive). For CCn1ccnc1CN1CCCC(C(=O)c2ccc3c4c(cccc24)CC3)C1 (stereo not given), the inhibition was 40% (inactive). With Cc1ccc(C(C(=O)NC2CCCC2)N(Cc2ccco2)C(=O)CCC(=O)Nc2ccccn2)cc1 (stereo not given) the inhibition was -1.72% (inactive). With S=C(NCc1ccc2c(c1)OCO2)NCc1ccco1 the inhibition was 8.29% (inactive). In the case of O=C(Nc1ccc2c(c1)C(=O)OC2)Nc1cccc2ccccc12, the inhibition was -3.46% (inactive). With COc1ccc(CNC(=O)COC(=O)/C=C/c2ccc(S(=O)(=O)N3CCOCC3)cc2)cc1 the inhibition was 2.59% (inactive). For CC(CN1CCOCC1)c1ccccc1 (stereo not given), the inhibition was 5.49% (inactive). In the case of COC(=O)c1ccc(-n2cnc3ccccc32)nc1, the inhibition was 25% (inactive). In the case of COc1ccc(S(=O)(=O)Nc2cccnc2)c(Cl)c1Cl, the inhibition was 1.47% (inactive). In the case of CCOc1ccc(CN2CCN(Cc3ccc(C)o3)CC2CCO)cc1 (stereo not given), the inhibition was -0.08% (inactive). For Cc1cc(N2CCN(C)CC2)nc2ccc(NC(=S)N3CCOCC3)cc12, the inhibition was 6.8% (inactive).
